From PubChem BioAssay
An excerpt weighted towards active compounds, which were near 1.1% of everything screened.
Mac1 fbg inh: blocks human CD11b/CD18 adhesion to fibrinogen; actives 0.54% (n = 93,000); K562 CD11b/CD18 adhesion to fibrinogen, ATPlite luminescence; Mn2+ added to activate the integrin; inhibition, % at 10 µM; P05107+P11215;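 active = primary inhibition of 50% or more at 10 µM, then 40% or more on retest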
MMP13 inh: MMP13 (human) collagenase inhibition | P45452 | MMP-13 fTHP FRET cleavage, Mca fluorescence | inhibition, % at 4 µM | actives 0.07% (n = 65,000);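 active = inhibition above the mean of compound-free control plate wells plus 3 SD, cut at about 14% in these data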;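 note: 0% = DMSO wells and 100% = wells with reference MMP-13 inhibitor after basal subtraction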
CD11b adhes enh: CD11b/CD18-fibrinogen binding enhancement. actives 0.07% (n = 93,000). P05107+P11215. K562 CD11b/CD18 adhesion to fibrinogen, ATPlite luminescence. activation, % at 10 µM;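 active = 10 µM primary screen giving 50% or more activity, confirmed by 40% or more on retest at that dose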
FAK blocker: inhibitors of human focal adhesion kinase; Q05397; biochemical FAK kinase activity assay; inhibition, %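 (tested at 7 µM)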; actives 0.84% (n = 97,000); in the data active = inhibition above about 19%;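 note: 0% = DMSO and 100% = reference compound high control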
Target sequence (Q05397 whole entry, looked up): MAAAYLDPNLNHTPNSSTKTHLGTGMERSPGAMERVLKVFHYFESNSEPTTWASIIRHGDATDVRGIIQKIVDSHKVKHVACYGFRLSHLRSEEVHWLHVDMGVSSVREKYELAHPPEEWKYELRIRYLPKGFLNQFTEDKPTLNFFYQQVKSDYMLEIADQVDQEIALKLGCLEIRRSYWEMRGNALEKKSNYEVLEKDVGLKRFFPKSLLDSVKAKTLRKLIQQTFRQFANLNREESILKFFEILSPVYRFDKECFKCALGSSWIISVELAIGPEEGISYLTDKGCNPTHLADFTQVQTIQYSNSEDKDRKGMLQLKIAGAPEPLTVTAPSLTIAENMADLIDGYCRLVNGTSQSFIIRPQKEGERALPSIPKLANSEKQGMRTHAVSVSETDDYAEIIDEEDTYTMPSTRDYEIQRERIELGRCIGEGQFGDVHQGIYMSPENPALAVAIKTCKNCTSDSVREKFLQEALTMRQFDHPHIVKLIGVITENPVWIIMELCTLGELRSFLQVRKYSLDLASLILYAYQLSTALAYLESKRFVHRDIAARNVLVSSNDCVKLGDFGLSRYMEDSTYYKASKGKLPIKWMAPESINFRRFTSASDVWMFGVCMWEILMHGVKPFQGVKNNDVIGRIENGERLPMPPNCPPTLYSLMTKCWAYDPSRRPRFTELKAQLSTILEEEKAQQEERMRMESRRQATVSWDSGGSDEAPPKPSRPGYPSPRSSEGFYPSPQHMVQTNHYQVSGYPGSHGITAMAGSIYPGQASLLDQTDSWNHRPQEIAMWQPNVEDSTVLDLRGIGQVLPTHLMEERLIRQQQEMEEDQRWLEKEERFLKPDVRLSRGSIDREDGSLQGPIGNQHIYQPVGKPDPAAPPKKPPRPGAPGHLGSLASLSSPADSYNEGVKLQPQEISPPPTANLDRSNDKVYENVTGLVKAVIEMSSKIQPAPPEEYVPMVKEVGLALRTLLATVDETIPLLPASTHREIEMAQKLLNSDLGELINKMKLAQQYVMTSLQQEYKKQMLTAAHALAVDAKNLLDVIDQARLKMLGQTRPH
* = called active by the depositor; . = no result given.

SMILES	Mac1 fbg inh	MMP13 inh	CD11b adhes enh	FAK blocker
Cc1cc(-c2csc(NC(=O)c3ccccc3C(F)(F)F)n2)c(C)n1Cc1ccccc1	-11	.	5	.
Cc1cccc(OCc2nnc3n2CCCCC3)c1	-1	1	-4	7
COc1cccc(OC)c1NC(=O)Cc1nn(C)c(=O)c2ccccc12	-7	4	-4	-4
N#Cc1c(-c2ccccc2)c(-c2ccccc2)nn(CC(=O)NNC(=O)Nc2ccc(Cl)c(Cl)c2)c1=O	-3	.	-3	3
CCCc1ccc(Oc2cn[nH]c2-c2ccc(O)c(C)c2O)cc1	101*	5	-11	.
CCOC(=O)c1ccc2c(c1)C1C=CCC1C(C(=O)O)N2 (stereo not drawn)	-24	3	116*	.
c1ccc(-n2ncc3c(N4CCCCC4)ncnc32)cc1	59*	13	-6	11
O=C(CSc1nc2c(sc3ccccc32)c(=O)n1CCc1ccccc1)NCc1ccco1	16	.	2	2
N#CC1=C(N)SC(N)=C(C#N)C1CCC1CCCCC1	101*	4	-10	0
CCc1nc2c(cnn2-c2ccc(F)cc2)c(=O)n1-c1ccc(N2CCC(C)CC2)cc1	76*	.	-4	1
Cc1cc(NS(=O)(=O)c2ccc(NC(=O)c3ccoc3C)cc2)nc(C)n1	1	2	3	2
O=C(Cn1nnc(-c2ccncc2)n1)Nc1ccc2c(c1)CCC2	8	15*	3	5
CC[n+]1c(/C=C2/C=C(C)CC(C)(C)C2)sc2ccc(OC)cc21	.	.	.	0
Cc1nc2cc(-c3cccc(F)c3)nn2c(N2CCN(C(=O)c3ccco3)CC2)c1C	14	.	-3	0
CCOC(=O)c1c(NC(=O)CSc2nnc3c(n2)[nH]c2ccccc23)sc2c1CCN(C)C2	.	.	.	20*
COc1ccc(C)cc1NS(=O)(=O)c1cccc2nonc12	3	0	-1	.
CC(=O)c1ccc(Nc2cc(C)nc3nc(C)nn23)cc1	.	4	.	.
COc1ccccc1CP(=O)(c1ccccc1)c1ccccc1	-3	.	3	.
O=C(CSc1nnc(CCc2ccccc2)n1-c1ccc(Cl)cc1)c1ccccc1	16	.	5	.
CCn1c(CNc2ccc(C(=O)O)cc2)nc2ccccc21	31	.	-3	0
c1nc(NCCN2CCOCC2)c2c3c(sc2n1)CCCCC3	5	2	1	7
O=S(=O)(NCc1ccncc1)c1ccc(Br)s1	98*	1	-11	.
COCCN(CCOC)Cc1c(C)[nH]c2c(C)c(C)ccc2c1=O	4	-3	-1	-1
CCCn1c(SCC(=O)NCc2ccco2)nnc1C(C)C	17	-10	-2	-2
CCOc1ccc2nc(NC3=NC(C)(C)C=C(C)N3)nc(C)c2c1	6	.	0	1
SMILES	Mac1 fbg inh	MMP13 inh	CD11b adhes enh	FAK blocker
CCN1CCN(S(=O)(=O)c2cc(OCC(=O)NC3CCCCC3)c(C)cc2Cl)CC1	58*	2	-5	-2
COc1ccccc1NC(=O)Cc1nn(C)c(=O)c2ccccc12	64*	1	-3	-2
COc1ccccc1OCc1ccc(C(=O)N2N=C(C(F)F)CC2(O)C(F)F)o1 (stereo not drawn)	82*	.	-4	2
O=C(Cn1nnc(-c2ccccc2F)n1)Nc1ccc2c(c1)OCO2	-7	16*	-2	-3
O=C1c2ccccc2-c2onc3ccc(Oc4ccccc4)c1c23	.	.	.	36*
CCC1CCCCN1CCCNC(=O)CNC(=O)Cn1ccc2ccccc2c1=O (stereo not drawn)	-2	0	-2	-4
c1ccc(-c2oc3ncnc(NCCCN4CCOCC4)c3c2-c2ccccc2)cc1	18	-102	3	17
C=CCNc1nc(-c2c(C)nc3sccn23)cs1	.	-3	.	5
Cc1ccccc1-n1c(SC/C(O)=C(\C#N)c2nc3ccccc3[nH]2)nnc1-c1ccncc1	10	-1	3	.
O=C(Nc1ccccc1C(=O)O)c1ccccc1	-22	.	-4	-4
CCOC(=O)C1CCN(C(=O)C2CCN(S(=O)(=O)c3cc(Cl)ccc3Cl)CC2)CC1	2	1	4	-1
Cc1csc2ncc(C(=O)NCc3ccc4c(c3)OCO4)c(=O)n12	4	16*	-2	.
CCOC(=O)c1[nH]c2ccc(Br)cc2c1NC(=O)CNC	-2	2	104*	0
Cc1cc(=O)[nH]c(SCC(=O)Nc2ccccc2C#N)c1C#N	-1	.	-3	-3
CCCCCCCn1ccc(=N)cc1	83*	.	-6	-1
O=C(CSCC(=O)N1CCCCC1)Nc1nc(-c2ccc(Cl)s2)cs1	84*	4	-8	4
O=c1c2ccccc2nc(N/N=C/c2c(O)ccc3ccccc23)n1O	58*	.	-6	1
CCOC(=O)CSc1ccc(S(=O)(=O)N(C)C2CCCCC2)cc1[N+](=O)[O-]	8	.	3	-1
Cc1ccccc1-c1cc(C(=O)Nc2sc(C(=O)OC(C)C)c(C)c2C#N)c2ccccc2n1	95*	.	-6	-2
COc1ccccc1/C=C1\NC(=S)N(CC2CCCO2)C1=O (stereo not drawn)	-3	.	-1	-4
C1=C(CCNc2ncnc3c2[nH]c2ccccc23)CCCC1	100*	.	-9	.
CCCOc1ccc(N2C(=O)CC(NCc3cccs3)C2=O)cc1 (stereo not drawn)	.	.	.	-3
Cc1noc(C(=O)Nc2sc3c(c2C#N)CCC3)c1Cl	58*	-2	-5	-3
Cc1ccc(S(=O)(=O)NC(C(=O)Oc2ccc3c(C(F)(F)F)cc(=O)oc3c2)c2ccccc2)cc1 (stereo not drawn)	57*	.	-6	.
Cc1cc(C(=O)CSc2nnc(-c3ccco3)o2)c(C)n1-c1ccc2c(c1)OCCO2	87*	-2	4	0
SMILES	Mac1 fbg inh	MMP13 inh	CD11b adhes enh	FAK blocker
CCCn1c(CN2CCN(c3cccc(Cl)c3)CC2)nc2c1c(=O)n(C)c(=O)n2C	91*	-2	-8	-6
Cc1cccc(Oc2coc3cc(OC(=O)c4cc5ccccc5oc4=O)ccc3c2=O)c1	-11	.	53*	-1
c1cncc(-c2nc(NCC3COc4ccccc4O3)c3ccccc3n2)c1 (stereo not drawn)	-22	.	-3	3
CCOC(=O)c1c(NC(=O)c2ccco2)n(C2CCCCC2)c2nc3ccccc3nc12	-1	.	0	0
CC[n+]1c(/C=C2\C=C(C)CC(C)(C)C2)sc2ccccc21	73*	.	-6	-2
CC(C)c1ccc(S(=O)(=O)/N=C2/C=C(Sc3ncn[nH]3)C(=O)c3ccccc32)cc1	102*	.	-4	.
NC(=O)CSc1nnc(CCc2nc3ccccc3[nH]2)n1-c1ccccc1	.	.	.	0
O=c1c(Sc2ccccc2)c(C(F)(F)F)[nH]n1-c1ccccc1	56*	.	-2	-6
Cc1ccccc1NC(=S)NNc1ncc(C(F)(F)F)cc1Cl	17	.	0	-2
O=C(O)C(Cc1ccccc1)N1C(=O)/C(=C/c2cccc3ccccc23)SC1=S (stereo not drawn)	91*	.	-5	15
CCOC(=O)c1cn(-c2nc(-c3ccc(Cl)c(Cl)c3)cs2)c2c(F)c(N3CCOCC3)c(F)cc2c1=O	6	.	52*	0
